Measurements taken from ChEMBL document CHEMBL4888484, “Replenishing the malaria drug discovery pipeline: Screening and hit evaluation of the MMV Hit Generation Library 1 (HGL1) against asexual blood stage Plasmodium falciparum ,using a nano luciferase reporter read-out” (2022).
The whole screen tested about 4,800 compounds, of which about 410 (8.5%) showed an effect of 50% or more. For the sample, strong results were picked, then their nearest neighbours and some compounds at random.

Tested on: Plasmodium falciparum
Assay: Confirmatory screen in NF54 pLDH assay, in single point, at 2uM, 72h
Type: functional, Erythrocyte
Conditions: timepoint 72 hour

SMILES | % Inhibition [%]
CCN(CC(=O)Nc1ccc2c(c1)OCCO2)C(=O)CCc1c(C)noc1Cl | 5
CN(C)c1ccc(CNC2CCCCCC2)cc1 | -13
CCN(C(C)=O)c1nc(CN2C(=O)N[C@](C)(c3ccc(F)cc3Br)C2=O)cs1 | 9
O=c1[nH]c2nc(N3CCCCC3)ncc2c(=O)n1Cc1ccco1 | -14
CNCCc1c(-c2ccccc2)[nH]n(-c2ccccc2)c1=O | 69
O=C(c1ccccc1)c1ccc(O)c(CN2CCCN(c3ccc(C(F)(F)F)cn3)CC2)c1O | 80
Cn1c(=O)c2c(nc3nc(N4CCOCC4)n(CC(=O)c4ccc(Cl)cc4)n32)n(C)c1=O | 0
CN1CCN([C@H]2CCN(c3ccnc4ccc(Cl)cc34)C[C@H]2CCCO)CC1 | 60
COCc1cc(C(=O)N[C@H](c2ccccc2)C2CCOCC2)no1 | 8
CCc1c(-c2nc(CCN(C)C(=O)c3ccoc3)no2)[nH]c2ccc(C)cc12 | -19
Nc1ccnc(OCc2ccccc2)n1 | -16
COc1ccc(CC(=O)Nc2cc(C)n(-c3cccc(Cl)c3)n2)cc1 | 93
CC1CCCCC1NC(=O)CN1CCN(Cc2cccc(Cl)c2)C1=O (configuration not stated) | -4
Cc1nc2nnnn2c(C)c1C/C=C/c1ccccc1 | 8
Cc1cc2nc(C)c(=O)n(Cc3ccc(C(=O)N4CCC(Cc5ccccc5)CC4)cc3)c2cc1C | 12
Cc1nn(C)c(NC(=O)CCc2c[nH]cn2)c1C | -7
COc1cc(N)c(NC(C)=O)cc1Cl | 7
c1ccc(-c2cn[nH]c2N2CCNCC2)cc1 | -16
CCc1nnc(NC(=O)NCc2c[nH]nn2)s1 | -6
COC(C)(C)c1nc(Cn2cnc3ccccc32)no1 | 6
N#Cc1nccnc1NCCCCN1C(=O)c2ccccc2C1=O | -14
Oc1nc(N2CCOC3(CCCC3)C2)ncc1F | 53
N#Cc1cc(O)c(-c2c(O)n[nH]c2-c2ccccc2)cc1C#N | 10
c1ccc(Nc2nc(-c3ccccc3)cc(-c3ccccc3)n2)cc1 | 5
NC(=O)COCC(=O)Nc1ccccc1 | -9
COc1ccccc1Cc1nnc2n1CCCC2 | 8
COc1ccc(CC(=N)Nc2cc3cc(OC)c(OC)cc3c(Cc3ccc(OC)c(OC)c3)n2)cc1OC | 89
